Laboratory results: PubChem BioAssay (NCI)
Compounds without any hit were thinned out: in the full panel of roughly 83,000, 20% have a hit.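 Each cell line was grown in a 96-well plate and treated with one concentration of compound for 48 hours. Values below 10 were considered active.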 Active and inactive are the calls of the source.

Columns and labels:
Assay in all cases: NCI-60 one-dose screen, 48 h (100 = growth as untreated, 0 = no growth, -100 = all killed)
Conditions in all cases: 10 µM unless noted
DU-145 prostate = system: DU-145 prostate
K-562 leukemia = system: K-562 leukemia
MALME-3M melanoma = system: MALME-3M melanoma
MDA-MB-231 breast = system: MDA-MB-231 breast
RXF 393 renal = system: RXF 393 renal
SF-268 CNS = system: SF-268 CNS
SF-295 CNS = system: SF-295 CNS
SF-539 CNS = system: SF-539 CNS
UACC-257 melanoma = system: UACC-257 melanoma
M14 melanoma = system: M14 melanoma

Measured: growth

CCOC(=O)n1ccn(C)c1=S
inactive: DU-145 prostate 112% | K-562 leukemia 103% | MALME-3M melanoma 102% | MDA-MB-231 breast 117% | RXF 393 renal 115% | SF-268 CNS 106% | SF-295 CNS 92% | SF-539 CNS 95.7% | UACC-257 melanoma 97.3% | M14 melanoma 97%

COCCn1cc(-c2nc(-c3cc4cccnc4[nH]3)cs2)c2cc(OC)ccc21
active: K-562 leukemia 6.65% | MDA-MB-231 breast 2.87%
inactive: DU-145 prostate 40.9% | MALME-3M melanoma 73.9% | RXF 393 renal 23.2% | SF-268 CNS 44.9% | SF-295 CNS 14.6% | SF-539 CNS 30.8% | UACC-257 melanoma 30.6% | M14 melanoma 37.6%

C=CC(=O)N1CCN(c2cccc(Oc3nccc(Nc4nnc(-c5ccc(Br)cc5)s4)n3)c2)CC1
inactive: DU-145 prostate 78.5% | K-562 leukemia 22.2% | MALME-3M melanoma 65.2% | MDA-MB-231 breast 75.2% | RXF 393 renal 74.7% | SF-268 CNS 74.8% | SF-295 CNS 55.8% | SF-539 CNS 72.7% | UACC-257 melanoma 80.6% | M14 melanoma 44.9%

CC1CN(S(=O)(=O)c2oc(-c3ccc(Cl)cc3)nc2C#N)CC(C)O1 (stereo not given)
active: K-562 leukemia 4.49%
inactive: DU-145 prostate 97.7% | MALME-3M melanoma 46.4% | MDA-MB-231 breast 90.7% | RXF 393 renal 40.3% | SF-268 CNS 111% | SF-295 CNS 97.9% | SF-539 CNS 60.7% | UACC-257 melanoma 87.3% | M14 melanoma 67.9%

O=C(CSc1nc2sc3c(c2c(=O)n1-c1ccccc1)CCCCC3)N/N=C/c1cccc([N+](=O)[O-])c1
active: SF-539 CNS 0.0053%
inactive: DU-145 prostate 16.5% | K-562 leukemia 56.3% | MALME-3M melanoma 74.6% | MDA-MB-231 breast 51.1% | RXF 393 renal 61.5% | SF-268 CNS 44.3% | SF-295 CNS 76.3% | UACC-257 melanoma 66.1% | M14 melanoma 71.1%

COc1ccccc1CNc1c2ccccc2nc2ccccc12
inactive: DU-145 prostate 50.5% | K-562 leukemia 10.1% | MALME-3M melanoma 45.9% | MDA-MB-231 breast 57.6% | RXF 393 renal 30.6% | SF-268 CNS 65.1% | SF-295 CNS 37.4% | SF-539 CNS 21.2% | UACC-257 melanoma 64.1% | M14 melanoma 40.8%

N#Cc1nc(-c2ccc(F)cc2)oc1S(=O)(=O)N1CCOCC1
active: K-562 leukemia 7.52% | MALME-3M melanoma 1.99% | RXF 393 renal -27.8%
inactive: DU-145 prostate 93.8% | MDA-MB-231 breast 83.2% | SF-268 CNS 114% | SF-295 CNS 104% | SF-539 CNS 66.7% | UACC-257 melanoma 93.9% | M14 melanoma 54.2%

O=C1/C(=C/c2cccc(F)c2)CN(C(=O)C(Cl)Cl)C/C1=C\c1cccc(F)c1
active: DU-145 prostate -81.5% | K-562 leukemia -9.05% | MALME-3M melanoma -36.2% | MDA-MB-231 breast -63.7% | RXF 393 renal -89.6% | SF-268 CNS -29.6% | SF-295 CNS -71.2% | SF-539 CNS -98.6% | UACC-257 melanoma -42.4% | M14 melanoma -69.7%

COC1=CC(c2ccc[nH]2)=N/C1=C\c1[nH]c(C)c(CC(=O)OCc2ccccc2)c1CCC(=O)OCc1ccccc1
active: K-562 leukemia -11.3% | MALME-3M melanoma -62.1% | MDA-MB-231 breast -44.5% | RXF 393 renal -42.6% | SF-268 CNS -2.4% | SF-295 CNS -62.3% | SF-539 CNS -78.1% | UACC-257 melanoma -46% | M14 melanoma -78.2%
inactive: DU-145 prostate 11.8%

c1cc2c(ccc3[nH]c(-c4ccc5[nH]ncc5c4)c4c(c32)CCCC4)n1
active: K-562 leukemia 2.93%
inactive: DU-145 prostate 66% | MALME-3M melanoma 35.9% | MDA-MB-231 breast 78.4% | RXF 393 renal 89.3% | SF-268 CNS 62.3% | SF-295 CNS 63.6% | SF-539 CNS 62.9% | UACC-257 melanoma 74.9% | M14 melanoma 61.9%

N=C(N)c1ccc(-c2ccc(-c3ccc(Cl)c(Cl)c3)s2)nc1
inactive: MALME-3M melanoma 60.5% | RXF 393 renal 79.5% | SF-268 CNS 46.8% | SF-539 CNS 23.1% | UACC-257 melanoma 87.9% | M14 melanoma 36.1%
active: DU-145 prostate -76.5% | K-562 leukemia -23.4% | MDA-MB-231 breast -27.1% | SF-295 CNS 0.36%

CCC(C)(C)C(=O)O[C@H]1C[C@@H](C)C=C2C=C[C@H](C)[C@H](CC[C@@H]3CC(SCCN)CC(=O)O3)[C@H]21 (stereo not given in full)
inactive: DU-145 prostate 98.7% | K-562 leukemia 51.2% | MALME-3M melanoma 86.2% | MDA-MB-231 breast 88.7% | RXF 393 renal 86.8% | SF-268 CNS 96.3% | SF-295 CNS 106% | SF-539 CNS 76.2% | UACC-257 melanoma 78% | M14 melanoma 60.1%

O=C1c2c(c3c4ccccc4[nH]c3c3ccc4ccccc4c23)C(=O)N1CCN1CCNCC1
active: DU-145 prostate 8.13% | K-562 leukemia -41.5% | MDA-MB-231 breast -66.8% | M14 melanoma 6.23%
inactive: MALME-3M melanoma 80.7% | RXF 393 renal 91.6% | SF-268 CNS 80.1% | SF-295 CNS 89.4% | SF-539 CNS 82.6% | UACC-257 melanoma 109%

C/C(Cc1ccc(Cl)cc1)=C(\c1ccc(O)cc1)c1ccc(Cl)cc1
inactive: DU-145 prostate 101% | K-562 leukemia 89.3% | MALME-3M melanoma 82.5% | MDA-MB-231 breast 96.6% | RXF 393 renal 100% | SF-268 CNS 95% | SF-295 CNS 95.1% | SF-539 CNS 107% | UACC-257 melanoma 98.2% | M14 melanoma 83.7%

O=C1/C(=C\c2ccc3nccnc3c2)SC(=S)N1CCc1ccc(O)cc1
inactive: DU-145 prostate 59.6% | K-562 leukemia 96.9% | MALME-3M melanoma 75.7% | MDA-MB-231 breast 88.7% | RXF 393 renal 93% | SF-268 CNS 90.8% | SF-295 CNS 105% | SF-539 CNS 82.2% | UACC-257 melanoma 81.9% | M14 melanoma 85.5%

CN1CCc2nc3sc(C(N)=O)c(N)c3c(-c3cccs3)c2C1
inactive: DU-145 prostate 10.2% | K-562 leukemia 74.2% | MALME-3M melanoma 55% | MDA-MB-231 breast 44.5% | SF-268 CNS 16.4% | SF-295 CNS 21.7% | SF-539 CNS 10.9% | UACC-257 melanoma 57.9% | M14 melanoma 15.5%
active: RXF 393 renal -32%

NC(=O)c1c(NC(=O)c2ccc3ccccc3c2)sc2c1CCC(=O)C2
inactive: DU-145 prostate 94.4% | K-562 leukemia 14.6% | MALME-3M melanoma 91.1% | MDA-MB-231 breast 67.5% | RXF 393 renal 60.7% | SF-268 CNS 31.4% | SF-295 CNS 93.4% | SF-539 CNS 25.4% | UACC-257 melanoma 91.6% | M14 melanoma 37.4%

O=C(Nc1ccccc1)Nc1ncnc2c1ncn2-c1ccc(Cl)cc1
inactive: DU-145 prostate 96.3% | K-562 leukemia 99.6% | MALME-3M melanoma 71.9% | MDA-MB-231 breast 80.8% | RXF 393 renal 91.7% | SF-268 CNS 97.1% | SF-295 CNS 76.4% | SF-539 CNS 107% | UACC-257 melanoma 109% | M14 melanoma 98.9%

O=C(/C=C/c1ccccc1)Nc1ncc(Cc2ccccc2Cl)s1
inactive: DU-145 prostate 26.9% | K-562 leukemia 12.6% | MALME-3M melanoma 53.8% | MDA-MB-231 breast 40.3% | SF-268 CNS 71.6% | UACC-257 melanoma 77.1%
active: RXF 393 renal -7.17% | SF-295 CNS -2.76% | SF-539 CNS -16.3% | M14 melanoma 8.18%

N#CC1=C(N)Oc2c(ccc3ccccc23)C1c1ccccc1 (stereo not given)
inactive: DU-145 prostate 13.4% | MALME-3M melanoma 46.5% | MDA-MB-231 breast 28.3% | RXF 393 renal 68.5% | SF-268 CNS 19.2% | UACC-257 melanoma 37.5%
active: K-562 leukemia 9.05% | SF-295 CNS 8.94% | SF-539 CNS -3.42% | M14 melanoma 3.13%

COC(=O)c1nc(-c2ccc(C)cc2)oc1S(=O)(=O)c1cccc(OC)c1
active: MALME-3M melanoma -12.3%
inactive: DU-145 prostate 104% | K-562 leukemia 11.6% | MDA-MB-231 breast 94.1% | RXF 393 renal 77% | SF-268 CNS 92.8% | SF-295 CNS 104% | SF-539 CNS 101% | UACC-257 melanoma 97.5% | M14 melanoma 90.4%

CN(C)c1ccc(C(=O)OCCCCCCl)cc1
inactive: DU-145 prostate 96.4% | K-562 leukemia 106% | MALME-3M melanoma 89% | MDA-MB-231 breast 87.4% | RXF 393 renal 102% | SF-268 CNS 94% | SF-295 CNS 98.9% | SF-539 CNS 96.1% | UACC-257 melanoma 109% | M14 melanoma 95.3%

CN1CCN(c2cc(Nc3cc(C4CC4)[nH]n3)nc(Nc3ccc(CC(=O)NCc4cccc(F)c4)cc3)n2)CC1
inactive: DU-145 prostate 41.7% | K-562 leukemia 20.7% | MALME-3M melanoma 34.7% | MDA-MB-231 breast 14.4% | SF-268 CNS 30.2% | SF-295 CNS 49.4% | UACC-257 melanoma 40.9% | M14 melanoma 23.7%
active: RXF 393 renal -56.5% | SF-539 CNS -22.9%

COc1cc(-c2csc(NC(=O)c3ccc(N4CCOCC4)c(C(F)(F)F)c3)n2)cc(OC)c1OC
inactive: DU-145 prostate 53.4% | K-562 leukemia 18.9% | MALME-3M melanoma 29.3% | MDA-MB-231 breast 71.4% | RXF 393 renal 62% | SF-268 CNS 40% | SF-295 CNS 21.9% | SF-539 CNS 49.6% | UACC-257 melanoma 26.6% | M14 melanoma 12.9%

Fc1cccc(Oc2ccc(Nc3ncnc4ccc(OCCCN5CCOCC5)cc34)cc2Cl)c1
active: K-562 leukemia 3.55% | M14 melanoma -44%
inactive: DU-145 prostate 52.5% | MALME-3M melanoma 24.6% | MDA-MB-231 breast 61.4% | RXF 393 renal 55.5% | SF-268 CNS 54.4% | SF-295 CNS 82.7% | SF-539 CNS 88.1% | UACC-257 melanoma 12.5%
